Compounds with a hit are over-represented: about 2.2% of the library has one in this group of screens.
MEKK2wt PB1 HTS: raises or lowers MEK5 binding to wildtype human MEKK2 PB1 domain; Q9Y2U5; bead flow cytometry, Alexa488-MEK5 binding to MEKK2 WT; actives lie on both sides; binding response (% of control), % at 10 µM; 290,000 compounds, 1.1% hits; in the data active = binding response below about 67% or above about 130%
VLA-4 inh: inhibition in a human VLA-4 binding assay. VLA-4 expressing cells, ligand binding flow cytometry. 330,000 compounds, 0.2% hits. P13612. inhibition, % (about 7 µM as worked out from the volumes in the protocol); in the data active = inhibition above about 50%
MEKK2 mut-MEK5: signal of MEK5 binding to mutant human MEKK2 PB1 domain | bead flow cytometry, Alexa488-MEK5 binding to MEKK2 mutant | percent response, % at 10 µM | 290,000 compounds, 0.35% hits | AID 1530; in the data active = percent response above about 24%, passing the limit was not always enough
MEKK3 PB1 HTS: MEKK3-MEK5 PB1 interaction, increase or decrease; Q99759; bead-based flow cytometry, Alexa488-MEK5 binding to MEKK3; actives lie on both sides; 0 = blocked by unlabeled MEK5, 100 = vehicle; binding response (% of control), % at 10 µM; 290,000 compounds, 1.4% hits; AID 1529;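 active = binding response more than 3 SD above or below the average of its plate-row segment, actives on both sides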;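 note: Alexa488 bead fluorescence after subtracting the streptavidin-only scavenger bead signal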
Target sequence (Q99759 whole entry, looked up): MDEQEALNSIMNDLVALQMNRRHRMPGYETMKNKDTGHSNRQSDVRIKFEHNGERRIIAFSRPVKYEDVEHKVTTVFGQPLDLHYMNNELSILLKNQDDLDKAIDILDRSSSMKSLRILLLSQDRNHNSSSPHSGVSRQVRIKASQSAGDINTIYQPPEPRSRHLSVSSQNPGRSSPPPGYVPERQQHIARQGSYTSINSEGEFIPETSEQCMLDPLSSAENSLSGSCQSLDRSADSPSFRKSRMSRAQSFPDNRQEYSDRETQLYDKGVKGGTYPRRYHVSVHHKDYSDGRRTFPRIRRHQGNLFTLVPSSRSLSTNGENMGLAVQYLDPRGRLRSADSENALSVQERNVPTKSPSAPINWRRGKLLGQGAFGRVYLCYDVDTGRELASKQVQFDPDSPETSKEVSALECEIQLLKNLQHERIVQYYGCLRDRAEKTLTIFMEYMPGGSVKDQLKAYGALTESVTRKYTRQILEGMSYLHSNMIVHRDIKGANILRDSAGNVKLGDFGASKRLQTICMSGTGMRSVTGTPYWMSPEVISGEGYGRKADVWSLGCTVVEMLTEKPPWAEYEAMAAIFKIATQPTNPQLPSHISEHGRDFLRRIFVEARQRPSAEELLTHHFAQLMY
MEKK2wt confirm: raises or lowers MEK5 binding to wildtype human MEKK2, retest. 5,900 compounds, 2.4% hits. AID 1892. shares compounds with MEKK3 PB1 HTS. bead flow cytometry, Alexa488-MEK5 binding to MEKK2 WT; actives lie on both sides. binding response (% of control), % at 10 µM; in the data active = binding response below about 16% or above about 210%; inactive = in between
MEKK2mut-MEK5: signal of MEK5 binding to mutant human MEKK2, retest. shares compounds with MEKK3 PB1 HTS. bead flow cytometry, Alexa488-MEK5 binding to MEKK2 mutant. percent response, % at 10 µM. 5,900 compounds, 2% hits; in the data active = percent response mostly above about 71%, no sharp cut-off; inactive = mostly below about 38%;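 note: higher means compound restores mutant binding toward wildtype level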
MEKK3-MEK5 inh: confirmation of inhibitors of MEK5 binding to human MEKK3; shares compounds with MEKK3 PB1 HTS; bead flow cytometry, Alexa488-MEK5 binding to MEKK3; active compounds read low; binding response (% of control), % at 10 µM; 5,900 compounds, 1.8% hits; AID 1894;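 active = binding response below 72% of control, or above a set upper limit, though filed actives all read lower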;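 note: lower values mean stronger disruption of MEK5 binding to MEKK3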
A number is an active result; [ ] = dose if it differs, or a comment.

`CCOc1ccc(-n2ccnc(SCC(=O)Nc3cccc(OC)c3)c2=O)cc1` gave VLA-4 inh inactive.
Screening COc1ccc(N2CCN(C(=O)CSc3ccc([N+](=O)[O-])cc3)CC2)cc1 returned MEKK2wt PB1 HTS inactive, VLA-4 inh inactive, MEKK2 mut-MEK5 inactive and MEKK3 PB1 HTS inactive.
Screening Cc1csc(Sc2nc3c(c(=O)[nH]c(=O)n3C)n2CCCc2ccccc2)n1 returned MEKK2wt PB1 HTS 1.0[inhibitor], VLA-4 inh inactive, MEKK2 mut-MEK5 inactive, MEKK3 PB1 HTS 2.0[inhibitor], MEKK2wt confirm inactive, MEKK2mut-MEK5 inactive and MEKK3-MEK5 inh inactive.
Screening COc1cc(NC(=O)CCn2c(=S)oc3ccccc32)cc(OC)c1OC returned MEKK2wt PB1 HTS inactive, VLA-4 inh inactive, MEKK2 mut-MEK5 inactive and MEKK3 PB1 HTS inactive.
Screening Oc1c(Cl)cc(Cl)cc1C1=NNC(c2ccc(Cl)cc2)C1 (configuration not stated) returned MEKK2wt PB1 HTS inactive, MEKK2 mut-MEK5 inactive and MEKK3 PB1 HTS inactive.
Screening CC(=O)c1c(C)nc2sc3c(=N)n(N)cnc3c2c1-c1ccc(Cl)cc1 returned MEKK2wt PB1 HTS inactive, VLA-4 inh inactive, MEKK2 mut-MEK5 inactive and MEKK3 PB1 HTS inactive.
For CCOC(=O)c1c(C)n(C)c2cc(-c3ccc(C)cc3)c(O)cc12 the results were MEKK2wt PB1 HTS inactive, VLA-4 inh inactive, MEKK2 mut-MEK5 inactive, MEKK3 PB1 HTS 131.0, MEKK2wt confirm inactive, MEKK2mut-MEK5 inactive and MEKK3-MEK5 inh inactive.
CCOC(=O)CSc1[nH]c2cc(OC)ccc2c1[N+](=O)[O-] was read as MEKK2wt PB1 HTS inactive, VLA-4 inh inactive, MEKK2 mut-MEK5 inactive and MEKK3 PB1 HTS inactive.
Screening Cc1ccccc1C(=O)O/N=C(\N)Cc1cccs1 returned MEKK2wt PB1 HTS inactive, VLA-4 inh inactive, MEKK2 mut-MEK5 inactive and MEKK3 PB1 HTS inactive.
CN1CCN(/N=C/c2ccc(OCc3ccccc3)cc2)CC1 was read as MEKK2wt PB1 HTS inactive, VLA-4 inh inactive, MEKK2 mut-MEK5 inactive and MEKK3 PB1 HTS inactive.
O=C(NC1CCCCC1)C(c1ccc(Cl)cc1)N1CCC2(CC1)OCCO2 (configuration not stated) was read as MEKK2wt PB1 HTS 2.0[inhibitor], VLA-4 inh inactive, MEKK2 mut-MEK5 inactive, MEKK3 PB1 HTS 2.0[inhibitor], MEKK2wt confirm inactive, MEKK2mut-MEK5 inactive and MEKK3-MEK5 inh inactive.
Screening COc1ccc(N2CCN(C(=O)CN(Cc3ccccc3)S(C)(=O)=O)CC2)cc1 returned MEKK2wt PB1 HTS inactive, VLA-4 inh inactive, MEKK2 mut-MEK5 inactive, MEKK3 PB1 HTS 55[inhibitor], MEKK2wt confirm inactive, MEKK2mut-MEK5 inactive and MEKK3-MEK5 inh inactive.
`O=C(c1ccc2nccnc2c1)N1CCCC(N2CCN(c3ccc(F)cc3)CC2)C1` (configuration not stated) gave MEKK2wt PB1 HTS inactive, VLA-4 inh inactive, MEKK2 mut-MEK5 inactive and MEKK3 PB1 HTS inactive.
For Cc1onc(-c2ccccc2Cl)c1C(=O)NCCN1Cc2ccccc2C1=O the results were MEKK2wt PB1 HTS 2.0[inhibitor], VLA-4 inh inactive, MEKK2 mut-MEK5 inactive, MEKK3 PB1 HTS 1.0[inhibitor], MEKK2wt confirm inactive, MEKK2mut-MEK5 inactive and MEKK3-MEK5 inh inactive.
For Cc1cc(C)cc(N(CC(=O)NC2CCCC2)C(=O)CCC(=O)Nc2cc(C)ccn2)c1 the results were MEKK2wt PB1 HTS inactive, VLA-4 inh inactive, MEKK2 mut-MEK5 inactive and MEKK3 PB1 HTS inactive.
Screening COc1ccc(-c2oc3ccccc3c2C#CC(C)(C)O)cc1 returned VLA-4 inh inactive.
Screening COc1ccc(C(C(=O)NC2CCCC2)N(C(=O)c2ccoc2C)c2ccccc2)cc1 (configuration not stated) returned MEKK2wt PB1 HTS inactive, VLA-4 inh inactive, MEKK2 mut-MEK5 inactive, MEKK3 PB1 HTS 137.0, MEKK2wt confirm inactive, MEKK2mut-MEK5 inactive and MEKK3-MEK5 inh inactive.
O=C(CCc1nc(-c2ccccc2F)no1)NC1CCN(Cc2ccccc2)CC1 was read as MEKK2wt PB1 HTS inactive, VLA-4 inh inactive, MEKK2 mut-MEK5 24, MEKK3 PB1 HTS inactive, MEKK2wt confirm inactive, MEKK2mut-MEK5 inactive and MEKK3-MEK5 inh inactive.
For S=C(Nc1ccc(Br)cc1)NC1CCCCC1 the results were MEKK2wt PB1 HTS inactive, VLA-4 inh inactive, MEKK2 mut-MEK5 inactive, MEKK3 PB1 HTS 151.0, MEKK2wt confirm inactive, MEKK2mut-MEK5 inactive and MEKK3-MEK5 inh inactive.
Screening O=C1NC(c2ccccc2)=N/C1=C/c1ccco1 returned MEKK2wt PB1 HTS inactive, VLA-4 inh inactive, MEKK2 mut-MEK5 inactive, MEKK3 PB1 HTS 138, MEKK2wt confirm inactive, MEKK2mut-MEK5 inactive and MEKK3-MEK5 inh inactive.
Screening CCOc1ccc(CN(C)C(C)C(=O)Nc2ccc([N+](=O)[O-])cc2Cl)cc1OC (configuration not stated) returned MEKK2wt PB1 HTS inactive, VLA-4 inh inactive, MEKK2 mut-MEK5 inactive, MEKK3 PB1 HTS 139, MEKK2wt confirm inactive, MEKK2mut-MEK5 inactive and MEKK3-MEK5 inh inactive.
`COc1ccc(C2CC(c3cccs3)=NN2S(C)(=O)=O)cc1OC` (configuration not stated) gave VLA-4 inh inactive, MEKK2 mut-MEK5 70, MEKK3 PB1 HTS inactive, MEKK2wt confirm inactive, MEKK2mut-MEK5 inactive and MEKK3-MEK5 inh inactive.
`O=c1[nH]c(NNC(=S)NC2CCCCC2)nc2c1C1(CCCC1)Cc1ccccc1-2` gave MEKK2wt PB1 HTS inactive, VLA-4 inh inactive, MEKK2 mut-MEK5 inactive and MEKK3 PB1 HTS inactive.
For Cc1cccc(NC(=O)CCN2CCC(C)CC2)c1 the results were MEKK2wt PB1 HTS inactive, VLA-4 inh inactive, MEKK2 mut-MEK5 inactive and MEKK3 PB1 HTS inactive.
Screening COC(=O)c1cc(S(=O)(=O)N2CCN(c3cccc(C)c3C)CC2)c[nH]1 returned MEKK2wt PB1 HTS inactive, VLA-4 inh inactive, MEKK2 mut-MEK5 inactive and MEKK3 PB1 HTS inactive.
Screening COc1ccc(OCC(O)CN(CCO)CC(O)Cn2ccc3ccccc32)cc1 (configuration not stated) returned MEKK2wt PB1 HTS inactive, VLA-4 inh inactive, MEKK2 mut-MEK5 inactive and MEKK3 PB1 HTS inactive.
`CCOc1cc(CN2CCN(c3ncccn3)CC2)ccc1OC` gave MEKK2wt PB1 HTS inactive, VLA-4 inh inactive, MEKK2 mut-MEK5 inactive and MEKK3 PB1 HTS inactive.
`COc1ccc(C(=O)C[n+]2ccc(N(C)C)cc2)cc1` gave MEKK2wt PB1 HTS inactive, VLA-4 inh inactive, MEKK2 mut-MEK5 inactive, MEKK3 PB1 HTS 135.0, MEKK2wt confirm inactive, MEKK2mut-MEK5 inactive and MEKK3-MEK5 inh inactive.
